Results filed as inconclusive are left out. Calls of active or inactive are those of the source. The calls were made as follows: active = hit-call score of the fitted dose curve at least 0.9, where 1 is the maximum; inconclusive = response in the unintended direction; inactive = score below 0.9.
How the values were obtained:
[1] = molecular target: Cellular tumor antigen p53 (Homo sapiens) (UniProt P04637); assay: TOX21_p53_BLA_p2_ratio: Tox21 HCT-116 p53 Agonism Beta-lactamase Assay, Ratio, Phase 2 (AID 2283592)
Chain of Cellular tumor antigen p53 (Homo sapiens) (P04637 whole entry, looked up): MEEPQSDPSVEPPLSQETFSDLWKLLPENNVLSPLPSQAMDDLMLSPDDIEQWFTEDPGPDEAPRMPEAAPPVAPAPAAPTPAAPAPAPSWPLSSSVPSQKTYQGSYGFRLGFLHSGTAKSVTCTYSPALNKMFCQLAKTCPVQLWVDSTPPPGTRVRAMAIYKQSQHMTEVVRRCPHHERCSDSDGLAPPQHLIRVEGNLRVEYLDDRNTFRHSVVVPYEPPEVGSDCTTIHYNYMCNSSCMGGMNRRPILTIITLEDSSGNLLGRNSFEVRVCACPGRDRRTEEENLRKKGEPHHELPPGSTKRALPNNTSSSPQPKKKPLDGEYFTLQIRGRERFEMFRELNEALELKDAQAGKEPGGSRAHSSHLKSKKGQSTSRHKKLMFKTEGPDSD
Summary of the method: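 HCT116 cells carrying a p53-responsive beta-lactamase reporter were plated, incubated 5 h at 37C, then dosed with compounds in DMSO (217-fold dilution) for 16 h. CCF4-AM substrate was added for 2 h at room temperature; the 460/530 nm emission ratio gave gain-of-signal activity relative to DMSO.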

[2] = molecular target: Cellular tumor antigen p53 (Homo sapiens) (UniProt P04637); assay: TOX21_p53_BLA_p3_ratio: Tox21 HCT-116 p53 Agonism Beta-lactamase Assay, Ratio, Phase 3 (AID 2283596)
Summary of the method: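 HCT116 p53-bla cells (4000/well) given compound in DMSO (217-fold dilution) after 5 h, incubated 16 h at 37C. CCF4-AM substrate 2 h at room temperature; 460/530 nm emission ratio, gain fitted against DMSO.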

[3] = TOX21_p53_BLA_p5_viability: Viability Assessment in the Tox21 HCT-116 p53 Agonism Beta-lactamase Assay, Phase 5 (AID 2283600)
Summary of the method: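 Cells were plated at 4000/well, rested 5 h at 37C, then given compounds in DMSO (217-fold dilution) for 16 h at 37C, 5% CO2. Following the CCF4-AM beta-lactamase read, CellTiter-Glo was added and luminescence was read after 30 min at room temperature.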

[4] = molecular target: Cellular tumor antigen p53 (Homo sapiens) (UniProt P04637); assay: TOX21_p53_BLA_p4_ratio: Tox21 HCT-116 p53 Agonism Beta-lactamase Assay, Ratio, Phase 4 (AID 2283601)
Summary of the method: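 HCT-116 p53 beta-lactamase reporter cells (4000/well) preincubated 5 h, then compound (217-fold dilution of DMSO stock) for 16 h at 37C. CCF4-AM substrate added 2 h at room temperature; 460/530 nm emission ratio fitted upward versus DMSO.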

[5] = molecular target: Cellular tumor antigen p53 (Homo sapiens) (UniProt P04637); assay: TOX21_p53_BLA_p5_ratio: Tox21 HCT-116 p53 Agonism Beta-lactamase Assay, Ratio, Phase 5 (AID 2283599)
Summary of the method: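 HCT-116 p53-bla cells (4000/well) plated 5 h, dosed with compound (217-fold DMSO dilution) for 16 h at 37 C; CCF4-AM substrate 2 h at room temperature. Activity is the 460/530 nm emission ratio (405 nm excitation), fitted in gain-of-signal direction versus DMSO.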

[6] = molecular target: Thyroid hormone receptor alpha (Rattus norvegicus) + Thyroid hormone receptor beta (Rattus norvegicus) (UniProt P18113+P63059); assay: TOX21_TR_LUC_GH3_Antagonist_Followup: Tox21 GH3 Thyroid Hormone Receptor Antagonism Luciferase Follow-Up Assay (AID 2283942)
Summary of the method: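 Antagonist mode: GH3 cells seeded 1,500/well, compounds at 15 concentrations (92 uM to 5nM final) plus T3 at 1.0 nM final, 24 h at 37C. Luciferase read with ONE-Glo after 30 min at room temperature.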

THRA (gene 7067) = THRA (gene 7067) (UniProt P10827); assay: TOX21_TRA_COA_Antagonist_Followup_ratio: Tox21 Thyroid Hormone Receptor alpha Antagonism through Coactivator Recruitment Follow-Up Assay, Ratio (AID 2283953)
Chain of THRA (gene 7067) (P10827 whole entry, looked up, the tested form may be a part): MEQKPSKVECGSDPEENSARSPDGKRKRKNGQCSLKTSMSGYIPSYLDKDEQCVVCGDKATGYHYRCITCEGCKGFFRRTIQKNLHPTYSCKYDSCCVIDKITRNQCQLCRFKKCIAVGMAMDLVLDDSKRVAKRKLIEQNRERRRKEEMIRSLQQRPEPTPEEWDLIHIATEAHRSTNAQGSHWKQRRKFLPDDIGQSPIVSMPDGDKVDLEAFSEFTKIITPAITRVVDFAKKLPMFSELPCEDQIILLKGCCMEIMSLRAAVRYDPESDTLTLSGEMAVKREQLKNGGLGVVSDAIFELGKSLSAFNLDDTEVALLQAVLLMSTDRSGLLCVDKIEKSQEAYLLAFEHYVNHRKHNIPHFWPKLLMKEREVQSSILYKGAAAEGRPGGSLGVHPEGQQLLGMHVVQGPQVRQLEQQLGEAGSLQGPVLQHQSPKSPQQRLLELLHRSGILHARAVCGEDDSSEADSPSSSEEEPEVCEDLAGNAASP
Summary of the method: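 This follow-up to the GH3 luciferase screen checks specificity in a cell-free format. It measures SRC-2 coactivator peptide binding to TRα LBD by TR-FRET and scores loss of ratio signal relative to DMSO.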

THRB (gene 7068) [7] = molecular target: THRB (gene 7068) (UniProt P10828); assay: TOX21_TRB_BLA_Antagonist_Followup_ratio: Tox21 Thyroid Hormone Receptor beta Antagonism Beta-lactamase (BLA) Follow-Up Assay, Ratio (AID 2283958)
Chain of THRB (gene 7068) (P10828 whole entry, looked up, the tested form may be a part): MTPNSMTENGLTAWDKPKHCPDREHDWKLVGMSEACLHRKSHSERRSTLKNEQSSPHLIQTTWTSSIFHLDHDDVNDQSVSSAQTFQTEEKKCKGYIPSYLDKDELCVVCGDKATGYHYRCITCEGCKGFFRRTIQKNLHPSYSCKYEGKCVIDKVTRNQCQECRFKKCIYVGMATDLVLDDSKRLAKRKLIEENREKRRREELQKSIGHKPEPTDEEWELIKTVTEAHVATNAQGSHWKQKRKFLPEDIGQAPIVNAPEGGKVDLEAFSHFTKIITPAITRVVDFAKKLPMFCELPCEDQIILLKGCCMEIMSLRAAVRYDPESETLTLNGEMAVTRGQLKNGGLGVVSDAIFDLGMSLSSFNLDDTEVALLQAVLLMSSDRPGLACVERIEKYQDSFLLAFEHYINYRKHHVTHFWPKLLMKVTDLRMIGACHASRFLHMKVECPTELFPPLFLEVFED
Summary of the method: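 In this antagonist-mode follow-up, a stably integrated GAL4-TRβ LBD fusion drives a UAS-beta-lactamase reporter in HEK293T cells. Loss of ratio signal relative to DMSO after 18 h treatment indicates activity; parallel CellTiter-Glo flags cytotoxicity.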

THRB (gene 7068) [8] = molecular target: THRB (gene 7068) (UniProt P10828); assay: TOX21_TRB_COA_Antagonist_Followup_ratio: Tox21 Thyroid Hormone Receptor beta Antagonism through Coactivator Recruitment Follow-Up Assay, Ratio (AID 2283967)
Summary of the method: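 Cell-free TR-FRET: GST-TRb LBD (5.0 nM) with fluorescein-SRC-2 peptide (200 nM) and Tb anti-GST antibody (2 nM), 0.10% BSA. 520:495 nm emission ratio normalized to DMSO (0%) and T3 (100%).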

[9] = molecular target: Retinoic acid receptor RXR-alpha (Homo sapiens) (UniProt P19793); assay: TOX21_TR_RXR_BLA_Antagonist_Followup_ratio: Tox21 Thyroid Hormone Receptor beta Retinoid X Receptor alpha (RXRa) Antagonism Beta-lactamase (BLA) Follow-Up Assay, Ratio (AID 2283972)
Chain of Retinoic acid receptor RXR-alpha (Homo sapiens) (P19793 whole entry, looked up): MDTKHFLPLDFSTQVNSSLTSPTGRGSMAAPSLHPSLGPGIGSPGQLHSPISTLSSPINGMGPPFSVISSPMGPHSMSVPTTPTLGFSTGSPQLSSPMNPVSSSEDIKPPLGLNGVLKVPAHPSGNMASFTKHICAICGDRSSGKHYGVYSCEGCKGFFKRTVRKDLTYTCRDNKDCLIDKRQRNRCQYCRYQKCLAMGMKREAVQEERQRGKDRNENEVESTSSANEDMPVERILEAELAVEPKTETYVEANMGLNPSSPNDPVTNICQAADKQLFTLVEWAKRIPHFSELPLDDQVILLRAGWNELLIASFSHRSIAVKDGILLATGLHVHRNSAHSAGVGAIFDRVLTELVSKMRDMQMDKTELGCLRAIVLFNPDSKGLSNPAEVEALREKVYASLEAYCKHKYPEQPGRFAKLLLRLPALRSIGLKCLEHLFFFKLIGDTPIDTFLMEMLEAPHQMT
Summary of the method: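 RXRa-UAS-bla HEK293T cells in phenol red-free DMEM with 2% charcoal-stripped FBS; compounds at 11 concentrations in triplicate, 16 h at 37C. LiveBLAzer FRET-B/CCF4-AM substrate 2 h at room temperature; read as 460:530 nm ratio versus DMSO.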

PGR (gene 5241) [10] = molecular target: PGR (gene 5241) (UniProt P06401); assay: TOX21_PR_BLA_Followup_Antagonist_ratio: Tox21 HEK293 Progesterone Receptor (PR) Antagonism Beta-lactamase Follow-Up Assay, Ratio (AID 2283934);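 also: PR-UAS-bla HEK293T cells stimulated with 1 nM R5020 agonist for 16 hr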
Chain of PGR (gene 5241) (P06401 whole entry, looked up): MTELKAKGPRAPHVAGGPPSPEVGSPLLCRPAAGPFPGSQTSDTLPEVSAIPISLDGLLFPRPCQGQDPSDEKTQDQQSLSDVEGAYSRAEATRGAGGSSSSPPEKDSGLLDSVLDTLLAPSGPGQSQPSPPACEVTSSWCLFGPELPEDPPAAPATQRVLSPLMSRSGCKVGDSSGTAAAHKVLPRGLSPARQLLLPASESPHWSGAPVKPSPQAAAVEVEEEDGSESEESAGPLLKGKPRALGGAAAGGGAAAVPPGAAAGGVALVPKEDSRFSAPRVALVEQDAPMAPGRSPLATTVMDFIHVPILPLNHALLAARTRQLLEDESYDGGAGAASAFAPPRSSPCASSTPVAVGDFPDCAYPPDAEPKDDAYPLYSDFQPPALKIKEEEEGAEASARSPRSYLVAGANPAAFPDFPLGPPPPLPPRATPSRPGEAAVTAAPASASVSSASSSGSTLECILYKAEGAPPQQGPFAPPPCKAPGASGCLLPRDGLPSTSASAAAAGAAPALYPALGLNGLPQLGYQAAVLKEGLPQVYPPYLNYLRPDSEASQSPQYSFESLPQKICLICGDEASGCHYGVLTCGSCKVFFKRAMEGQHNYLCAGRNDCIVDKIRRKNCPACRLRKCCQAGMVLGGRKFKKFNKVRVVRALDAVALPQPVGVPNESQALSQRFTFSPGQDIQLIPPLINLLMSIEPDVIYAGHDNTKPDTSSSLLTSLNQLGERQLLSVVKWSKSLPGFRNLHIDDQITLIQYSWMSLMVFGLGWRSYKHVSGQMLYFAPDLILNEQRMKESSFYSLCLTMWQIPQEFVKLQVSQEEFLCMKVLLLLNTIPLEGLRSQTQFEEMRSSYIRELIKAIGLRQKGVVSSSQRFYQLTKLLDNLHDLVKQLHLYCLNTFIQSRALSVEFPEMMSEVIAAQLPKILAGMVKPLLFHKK
Summary of the method: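 Antagonist mode used 1 nM R5020 (final) as agonist on a beta-lactamase reporter line in HEK293T cells. Activity was taken from the substrate cleavage ratio after 16 hr exposure.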

[11] = TOX21_PR_BLA_Followup_Agonist_viability: Viability Assessment in the Tox21 HEK293 Progesterone Receptor (PR) Agonism Beta-lactamase Follow-Up Assay (AID 2283935);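 also: signal loss means lower viability so actives are cytotoxic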
Summary of the method: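 Multiplexed viability counter-screen: ATP-coupled luciferase signal measured after 30 min at room temperature, following 16 hr compound treatment of PR-UAS-bla HEK293T cells grown in charcoal-stripped serum.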

PGR (gene 5241) [12] = molecular target: PGR (gene 5241) (UniProt P06401); assay: TOX21_PR_LUC_Followup_Antagonist: Tox21 HEK293 Progesterone Receptor (PR) Antagonism Luciferase Follow-Up Assay (AID 2283938);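 also: curve fitted upward as signal gain over DMSO baseline despite antagonist label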
Summary of the method: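 HEK293-PR-A-luc cells were precultured 5 days in medium with 10% charcoal-stripped FBS, seeded 3,000/well, then exposed to compounds in DMSO for 16 h at 37C. Luciferase was read by ONE-Glo luminescence after 30 min at room temperature.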

[13] = TOX21_PR_LUC_Followup_Antagonist_viability: Viability Assessment in the Tox21 HEK293 Progesterone Receptor (PR) Antagonism Luciferase Follow-Up Assay (AID 2283940)
Summary of the method: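 Cellular ATP, measured with luciferase-coupled CellTiter-Glo, served as the viability endpoint after HEK293-PR-A-luc cells were exposed to test compounds for 16 h at 37C.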

Measured: AC50

CCCN(CCC)CCc1c[nH]c2ccccc12
inactive: [1] | [2] | [3] | [4]

c1csc(C2(N3CCCCC3)CCCCC2)c1
inactive: [1] | [2] | [5] | [4]

CC[C@H]1C[C@@H]2C[C@H]3c4[nH]c5ccc(OC)cc5c4CCN(C2)[C@@H]13
inactive: [1] | [2] | [4]

O=C(N[C@H]1N=C(c2ccccc2F)c2cccc3c2N(CC3)C1=O)c1cc2ccccc2[nH]1
inactive: [1] | [2] | [5] | [4]

ClP(Cl)(Cl)(Cl)Cl
inactive: [1] | [2] | [4]

C[N+]1(C)[C@@H]2CC[C@H]1CC(OC(=O)C(CO)c1ccccc1)C2 (stereo partly drawn)
inactive: [1] | [2] | [5] | [4]

CC(C)NCC(O)c1ccc(N)c(C#N)c1 (stereo not drawn)
inactive: [1] | [2] | [5] | [3] | [4]

OC(c1ccccc1)(c1ccccc1)C1CCNCC1
inactive: [1] | [2] | [5] | [4]

CCCCCCCCn1cc[n+](C)c1
inactive: [5] | [4]
active: [1] 9.49 µM [middle of 4 runs] | [2] 14.7 µM [middle of 4 runs]

S=C=Nc1ccccc1
inactive: [1] | [2] | [3]

CC[C@@H](CO)NC(=O)[C@@H]1C=C2c3cccc4c3c(cn4C)C[C@H]2N(C)C1
inactive: [1] | [2] | [5] | [4]

COc1cc([C@@H]2c3cc4c(cc3[C@@H](O)[C@H]3COC(=O)[C@H]23)OCO4)cc(OC)c1O
active: [1] 35.5 µM | THRB (gene 7068) [7] 0.653 µM
inactive: [2] | [5] | [4] | [6] | THRA (gene 7067) | THRB (gene 7068) [8] | [9]

CON(C)C(=O)Nc1ccc(Cl)cc1
inactive: [1] | [2] | [5] | [4]

COc1c(C(C)(C)C)cc([N+](=O)[O-])c(C)c1[N+](=O)[O-]
inactive: [1] | [2] | [3] | [4]

C[C@]12C=CC(=O)C=C1CC[C@@H]1[C@@H]2CC[C@@]2(C)[C@H]1CC[C@]2(C)O
inactive: [1] | [2] | [5] | [4] | PGR (gene 5241) [10] | [11] | PGR (gene 5241) [12] | [13]

CCOP(=O)(OCC)OP(=O)(OCC)OCC
inactive: [1] | [2] | [5] | [4]

CC(C)=CCN1CC[C@@]2(C)c3cc(O)ccc3C[C@@H]1[C@@H]2C
inactive: [2] | [3] | [4]
active: [1] 86.2 µM

CSSC
inactive: [1] | [2] | [3]

— PubChem BioAssay (EPA / NIEHS)
